The campaign covered roughly 340,000 compounds. About 2,300 (0.68%) were called active. Only a selection was taken, and actives are over-represented in it overall. Unmarked numbers belong to inactive results. No stated cut-off is given here; in the data, active means growth rescue above about 28% (passing the limit was not always enough); inconclusive means no clear call, values can overlap the other calls.

This assay is described as follows: rescue of yeast from PfHsp40 toxicity, primary screen, S. cerevisiae, ATP luminescence (AID 504582).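 Further: yeast W303a lacking pdr1 and pdr3 grown in galactose medium; growth measured after three days at 30 °C.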 The conditions noted are these: S. cerevisiae expressing PfHsp40, growth rescue, at 12.5 µM, active compounds read high.
Consider `CN(C)CCOC(=O)C(c1ccccc1)C1(O)CCCC1` (stereo not drawn), for which the growth rescue was 0.536%. Turning to `S=c1[nH]nc(-c2ccco2)n1/N=C/c1ccc(Br)s1`, the growth rescue is 152% (active). The value for `O=S(=O)(c1ccc(Br)cc1)n1ccc2ccccc21` was 17.1%; that for `S=C(NCCCc1ccccc1)Nc1ccc(Br)cc1` was 263% (active); that for `CCC/C(=N\O)c1c[nH]c2ccccc12` was 0.247%. The value for `Cc1[nH]c2c(C(=O)N3CCCC(CCC(=O)NCc4ccccc4F)C3)cccc2c1C` (stereo not drawn) was 1.34%; that for `Cc1cc(C)cc(OCC(=O)NNC(=O)c2cc3ccccc3oc2=O)c1` was -1.97%. For `CCOC(=O)C(C)n1cnc2scc(-c3ccc(C)c(C)c3)c2c1=O` (stereo not drawn), the growth rescue is 4.82%. Consider `O=C(NNC(=O)c1ccccc1O)c1ccccc1O`, for which the growth rescue is 68% (active). As for `C#CCOCCOCCOCCNc1nc(N2CCN(C(=O)[C@H](CCCN=C(N)N)n3cc(C(N)[C@@H](C)CC)nn3)CC2)nc(N2CCN(C(=O)[C@H](CO)n3cc([C@@H](N)C(C)C)nn3)CC2)n1` (stereo partly drawn), the growth rescue was -0.354%.

Regarding `Cc1ccc(SC(=O)COc2ccc(C)c(C)c2)cc1`, the growth rescue was -0.169%. Next, `Cc1nc2ccccn2c1C(=O)NN=C1CCN(C)CC1`: -0.557%. For `CC(C)(C)CC(C)(C)NCC(O)COCCOc1ccc(Br)cc1` (stereo not drawn), the growth rescue was 0.077%. Next, `CCOC(=O)CCNC(=O)N1CCCC(C(=O)c2ccccc2SC)C1` (stereo not drawn): -0.934%.

For the compound `CC(=O)c1c(C)[nH]c(C(=O)NCc2ccc(C)cc2)c1C`, the growth rescue is -0.188%.

Take `O=C(O)CCCCOn1ccnc1`: the growth rescue is -2.14%. The value for `CC(=O)/C(=N\Nc1ccc(Cl)cc1Cl)Sc1cccc2cccnc12` was 67.7% (active); that for `Cc1ccc2c(C)c(C(=O)N(C)CCC3CCCCO3)oc2c1C` (stereo not drawn) was 15.7%; that for `COc1cc(/C=N/O)cc(Br)c1OCc1cccc(Cl)c1` was 157% (active). Next, `Cc1ccccc1-c1n[nH]c(=S)n1/N=C/c1ccc(-c2ccccc2Br)o1`: 0.454%. The value for `CCN(C(=O)CSc1nnnn1-c1ccc(OC)cc1)C1CCS(=O)(=O)C1` (stereo not drawn) was -0.617%.

For the compound `Cc1ccc(CNC(=O)CC2Sc3ccccc3NC2=O)cc1` (stereo not drawn), the growth rescue was 0.304%. The value for `COc1ccc(N2CCN(c3ccc([N+](=O)[O-])cc3Cl)CC2)cc1` was -0.626%; that for `CCN(CC)CCCNC(=O)CCn1nc(-c2ccc(Cl)cc2)ccc1=O` was -0.666%; that for `COC(=O)Cc1cc(=O)n(-c2nc3ccccc3s2)[nH]1` was 103% (active). Next, `Cc1cccc(N2CCN(C(=O)CN(C)S(=O)(=O)c3ccc4c(c3)CCC(=O)N4)CC2)c1C`: -1.62%; `O=C(NN1C(=O)C2CCCCC2C1=O)c1ccco1` (stereo not drawn): -1.05%; `COc1ccc(NCc2nnc(SCc3ccccc3)n2-c2ccc(OC)cc2)cc1`: -1.36%. For `CC1CCCC(NC(=O)c2cc(S(=O)(=O)N3CCCCC3)ccc2Cl)C1C` (stereo not drawn), the growth rescue is 2.29%. Take `O=c1c2ccccc2ccc2ccc(P(=O)(O)O)cc12`: the growth rescue is -0.021%. The value for `CC(C)N(C(=O)CSc1nnc(NC2CC2)s1)c1ccccc1` was 0.892%; that for `COc1ccnc(Oc2ccccc2)c1-c1ncn[nH]1` was -2.24%; that for `COc1ccc(NC(=O)C/C(C)=N/NC(=O)c2cnccn2)cc1Cl` was -1.24%.

With `CCN(CC)C(=O)COc1coc(CN2CCN(Cc3ccccc3)CC2)cc1=O`, the growth rescue is -0.869%. For `CCOc1ccccc1NC(=O)C1CCCN(S(=O)(=O)c2ccccc2)C1` (stereo not drawn), the growth rescue was 0.502%. The value for `Cc1ccc2c(c1)C(c1ccccc1)N(C(=O)c1ccc(S(=O)(=O)N3CCOCC3)cc1)CC(=O)N2` (stereo not drawn) was 72.7% (active). Consider `COc1ccccc1CNC(=O)C1CCN(C(=O)[C@@H]2Cc3ccccc3CN2)CC1`, for which the growth rescue was -0.254%. The value for `Cc1ccc(NC(=O)NC(=O)N(C2CCCCC2)S(=O)(=O)c2ccccc2)cc1` was -1.71%; that for `O=C(O)c1cc2c(cc1NC(=O)c1c(F)cccc1Cl)OCCCO2` was -1.32%. The value for `COc1ccccc1C(=O)NN1C(=O)C2C3C=CC(O3)C2C1=O` (stereo not drawn) was 0.742%; that for `O=S(=O)(NCCc1ccccc1)c1ccccc1` was -1.03%; that for `CC1(C)C2CCC1(C)C(OC(=O)c1ccc(O)cc1)C2` (stereo not drawn) was 518% (active).

As for `Cc1c(NC(=O)CSc2cccc3cccnc23)c(=O)n(-c2ccccc2)n1C`, the growth rescue is 5.35%. As for `COc1ccc(OC(C)C(=O)Nc2cccnc2)cc1` (stereo not drawn), the growth rescue was -0.665%.

`Cc1csc(NC(=S)Nc2cccc(Cl)c2)n1`: the growth rescue is 118% (active). Next, `CCOC(=O)C1CCCN(C(=O)CN(c2ccc(OC)cc2)S(=O)(=O)c2c(C)noc2C)C1` (stereo not drawn): 0.46%. With `Cn1nccc1C(=O)N1CCCC(C(=O)c2ccc(Oc3ccccc3)cc2)C1` (stereo not drawn), the growth rescue is 1.09%. The value for `CCC1CCCCN1C(=O)CSc1nc2c(c(=O)n(C)c(=O)n2C)n1C` (stereo not drawn) was 17.3%; that for `O=C(NN=Cc1ccccc1)c1ccccc1` was 0.391%; that for `CN(C)C(=O)CCC(=O)N1CCCCC1C(=O)Nc1ccc(Oc2ccccc2F)cc1` (stereo not drawn) was 141% (active).

Take `CCC(CC)NC(=O)/C=C/c1cccc([N+](=O)[O-])c1`: the growth rescue is -2.62%. Next, `COc1ccc(/C=C(\C#N)C(=O)NCCCn2ccnc2)cc1`: -0.489%; `COc1ccc2[nH]c3c(c2c1)CCN[C@H]3C`: -1.47%; `COc1ccc(C(CNC(=O)c2ccc(S(=O)(=O)Nc3ccccc3F)cc2)N(C)C)cc1` (stereo not drawn): 33.3% (active). Next, `CCCCNC(=O)N(O)C1N(/N=C/c2ccc(N(C)C)cc2)C(=S)SC1(C)C` (stereo not drawn): -1.02%. Turning to `COc1cc(C=NNC(=O)c2cccnc2)ccc1OC(=O)c1ccccc1F`, the growth rescue is 1.77%. For `O=C(COc1ccccc1F)Nc1nc(-c2ccccn2)cs1`, the growth rescue was 398% (active).

As for `COCCNc1nc(-n2nc(C)cc2C)nc2sc3c(c12)CCCC3`, the growth rescue was 111% (active).

Turning to `Cc1onc(-c2ccccc2)c1C(=O)NNC(=S)NC(=O)c1ccc(F)cc1`, the growth rescue was 45.5% (active). The value for `COc1ccc(C2COC(=O)C2=N)c(NC(=O)c2ccccc2)c1` (stereo not drawn) was -1.79%; that for `CCc1cc(C(N)=O)c(NC(=O)c2ccc(OC)cc2)s1` was 648% (active); that for `COC(=O)c1nc(NC(=O)c2ccccc2)n[nH]1` was -0.423%. Regarding `CN(c1ccc(C(=O)NCCC2=CCCCC2)cc1)S(C)(=O)=O`, the growth rescue is -0.452%.

Consider `O=C(NCCCN1CCCC1=O)c1ccc(S(=O)(=O)Nc2ccccc2)cc1`, for which the growth rescue was -0.823%. The value for `CCc1ccc(C(=O)NNC(=O)C2CCN(c3ncnc4sc(C)c(C)c34)CC2)cc1` was 4.88%; that for `CCN([C@H](CO)C(C)C)S(=O)(=O)c1ccccc1Br` was -0.487%; that for `CCOC(=O)CSc1nnc(CNC(=O)c2cccs2)n1-c1ccccc1` was -0.612%. The value for `COc1cccc(/C=N/Nc2ncc(C(F)(F)F)cc2Cl)c1O` was 233% (active); that for `C=CCc1ccc(OCC(O)CN2CCN(Cc3ccccc3)CC2)c(OC)c1` (stereo not drawn) was -0.721%; that for `Cc1ccccc1C(=O)Nc1ccccc1NC(=O)c1ccccc1C` was -1.3%. On to `CCN1CCN(C(=O)CN(C)S(=O)(=O)c2ccc3ccccc3c2)CC1`, for which the growth rescue was -0.824%.

On to `O=C(Cn1c(NCCO)nc2ccccc21)c1ccc(Cl)cc1Cl`, for which the growth rescue was 0.311%. Take `COc1ccc2c(c1)OC(O)(C(F)(F)C(F)F)CC2=O` (stereo not drawn): the growth rescue was 0.213%.

For the compound `CNC(=S)N1CCC(NC(=O)C(Cc2ccc(F)cc2)NC(C)=O)CC1` (stereo not drawn), the growth rescue is -1.81%. In the case of `O=C1C2N=NN(CC(=O)N3N=C(c4cccc5ccccc45)CC3c3ccccc3)C2C(=O)N1c1ccccc1` (stereo not drawn), the growth rescue is -1.21%.

Turning to `Cn1c(C(=O)N2CCCC(C(=O)NCc3ccccc3)C2)cc2sccc21` (stereo not drawn), the growth rescue is 0.412%.

Regarding `C#CCNc1nc(C(C)C)nc2c1nnn2Cc1ccccc1F`, the growth rescue was -0.851%.

In the case of `S=C(NCCC1=CCCCC1)Nc1ccccc1`, the growth rescue was 9.46%. On to `Cn1cccc1/C=N/NC(=O)c1ccc(OC(F)(F)C(F)F)cc1`, for which the growth rescue was -1.34%. Next, `Cc1cccc(NC(=O)Nc2cccc(Oc3c(F)c(F)c(F)c(F)c3F)c2)c1`: -0.315%; `O=C(CN1C(=O)NC2(CCCCC2)C1=O)NCCC1=CCCCC1`: -1.2%.

With `CCn1cnc2scc(-c3ccc(C)c(C)c3)c2c1=O`, the growth rescue is 1.65%. The value for `CCCc1nnc(NC(=O)CCC(=O)NC2CC2)s1` was 0.339%.

As for `Cc1c(Cl)c([N+](=O)[O-])nn1Cc1ccc(C(=O)N/N=C\c2cc(Cl)ccc2O)o1`, the growth rescue was 29.8% (active). In the case of `COC(=O)C1=C(NC(=O)C(C)(C)C)CCS1`, the growth rescue was -1.07%.

Take `COc1cc(C(=O)NCc2ccncc2)cc(Br)c1OCc1ccccc1`: the growth rescue was 1.27%. The value for `COc1cccc(Oc2ccc(N)cc2)c1` was 1.74%; that for `COc1cc(C)c(C)cc1S(=O)(=O)N1CCCc2ccccc21` was -0.881%; that for `COc1cnc(-c2ccccn2)nc1Oc1ccc(C(C)(C)C)cc1` was 162% (active). For the compound `COc1ccc(CCNS(=O)(=O)c2cccc3cccnc23)cc1OC`, the growth rescue is 0.122%. Next, `COc1ccc2[nH]c(C(=O)N3CCN(C)CC3)c(C)c2c1`: -0.899%. The value for `Cn1nccc1NC(=O)Nc1ccc(OC(F)(F)F)cc1` was -0.0415%.

Regarding `CC1(C)CN(c2ccc(-c3ccnc4ncnn34)cc2)C1=O`, the growth rescue was -1.84%.

For the origin of these results see PubChem BioAssay AID504582 (Broad Institute, 2011).
